AT treatment = potential ataxia-telangiectasia treatments restoring KAP-1 phosphorylation. F2112 A-T fibroblasts, KAP-1 phosphorylation AlphaLISA; neocarzinostatin DNA damage 30 min before lysis. Potency, µM (titrated, usually from 57.5 µM), for the others: top-dose activation, actives largely listed as activators. 320,000 compounds, 0.19% hits. AID 485349; note: potency is the fitted concentration of half-maximal effect; % of control where 0% means no effect; nearly all actives have a fitted effect of over 45% in size
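ATM-like activity read as KAP-1 phosphorylation via AlphaLISA donor/acceptor antibody pairs after lysis and 6 hr at 25C. Cells were ATM-null patient fibroblasts (F2112, hTERT), dosed 60 min, then exposed to the DSB inducer NCS for 30 min.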
Vif-A3G inh = inhibitors of Vif-APOBEC3G interaction. Q9HC16. HeLa A3G-eYFP + Vif (tagged APOBEC3G with the HIV-1 protein that degrades it), YFP fluorescence, overnight. Potency, µM (top dose mostly 46.1 µM), inactives show at the top dose activity, negative = active, most hits filed as inhibitors. 410,000 compounds, 0.076% hits; note: potency is the fitted concentration of half-maximal effect; % is set by controls: 0 for no effect and ±100 for the full control effect; nearly all actives have a fitted effect of over 60% in size
Target sequence (Q9HC16 whole entry, looked up): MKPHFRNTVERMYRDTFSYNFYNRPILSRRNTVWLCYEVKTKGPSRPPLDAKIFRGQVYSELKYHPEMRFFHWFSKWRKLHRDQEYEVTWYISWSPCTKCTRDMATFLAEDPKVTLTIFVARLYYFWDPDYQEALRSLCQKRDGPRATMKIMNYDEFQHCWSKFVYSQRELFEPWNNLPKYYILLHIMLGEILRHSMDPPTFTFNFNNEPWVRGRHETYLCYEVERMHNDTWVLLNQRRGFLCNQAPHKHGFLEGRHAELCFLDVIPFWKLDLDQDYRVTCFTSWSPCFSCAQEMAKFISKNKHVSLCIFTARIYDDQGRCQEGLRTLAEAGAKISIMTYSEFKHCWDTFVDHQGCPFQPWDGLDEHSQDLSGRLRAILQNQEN
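Read-out is eYFP fluorescence (Ex 488/Em 500-530) from Vif-expressing HeLa A3G-eYFP cells; more signal means A3G escaped Vif-mediated degradation. Cells plated overnight, compound pinned in, incubated overnight at 37 deg C.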
Vif-A3F inh = Vif-A3F binding inhibition | HeLa A3F-eYFP + Vif (tagged APOBEC3F with the HIV-1 protein that degrades it), YFP fluorescence increase | Potency, µM (doses to about 46.1 µM), for the others: at the top dose activity, negative = active | 390,000 compounds, 0.2% hits; note: potency is the fitted concentration of half-maximal effect; % of control where 0% means no effect; nearly all actives have a fitted effect of over 65% in size
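Fluorescence increase (Ex 488/Em 500-530) after overnight compound treatment at 37 deg C flags inhibition of Vif-driven A3F-eYFP loss in stable HeLa A3F-eYFP/Vif cells seeded overnight beforehand.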
TRPML1 blocker = human mucolipin-1 channel inhibition. AID 624415. activity change, negative = inhibition, % (no concentration beside the values). 390,000 compounds, 0.02% hits. TRPML1-inducible cells, Ca2+ dye fluorescence, FDSS; hits give low values; inhibition of EC80 agonist-evoked calcium signal; in the data active = activity change below about -50%; inconclusive = between about -30% and that limit;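 note: stimulus is agonist 54-4 at its EC80 concentration; % is set by controls: 0 for no effect and ±100 for the full control effect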
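TRPML1-DL cells, Tet-induced overnight (~16 h, 37 °C) at 1,500 cells/well, were loaded with Ca8 no-wash dye plus quencher for 45-90 min at room temperature. Compounds were pinned during FDSS kinetic reading; agonist 54-4 at EC80 (4 uM final) then added.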
TRPML1 agonist = activates the human TRPML1 channel. activation, % (test concentration not listed). Q9GZU1. 410,000 compounds, 0.12% hits. TRPML1-expressing cells, Ca2+ dye fluorescence, FDSS. AID 624414; in the data active = activation above about 50%; inconclusive = mostly about 30% to 49%; note: 0% is about no effect
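In this qHTS format, compounds were pin-transferred onto Ca8-dye-loaded TRPML1-DL cells induced with Tet overnight, and intracellular Ca2+ fluorescence was recorded kinetically for 110 s after a 10 s baseline. A subsequent 4uM final 54-4 (EC80) addition followed by a second 110 s read served as the antagonist phase.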
Starred values were filed as active, the others as inactive; u = inconclusive; x = no result given. This is a sample that favours compounds with a hit; in the whole collection about 0.54% have one here. Unless noted, calls come from the whole dose curve; as a rule, active = well fitted curve in the direction sought with a large enough effect; inconclusive = small, poorly fitted or top-dose-only effect, or another doubt; inactive = no such curve, though single readings can be large; an effect the other way counts as inactive or inconclusive.

SMILES | AT treatment | Vif-A3G inh | Vif-A3F inh | TRPML1 blocker | TRPML1 agonist
N#C/C(=C/c1ccc(N2CCCCCC2)o1)c1ccc(F)cc1 | x | u | 28µM* | 18 | 1
C#CCN(Cc1ccc(OC)cc1)S(=O)(=O)C=C | x | u | x | x | -1
N=c1n(CCN2CCCCC2)c2ccccc2n1CC(O)c1ccc(Cl)c(Cl)c1 (configuration not stated) | 0% | u | -2% | -10 | 0
CCCCNC(=O)Cn1c(SCc2cccc(F)c2)nc2ccncc21 | x | 0% | x | x | -1
O=S1(=O)CCOCCCN1Cc1ccc(F)cc1 | x | 2% | x | x | 0
Cc1cccc(-c2noc(-c3ccc(NCc4ccco4)c([N+](=O)[O-])c3)n2)c1 | x | 1% | 10µM* | -1 | 0
C=CCn1c(=O)/c(=C/c2cc(OC)c(OC)c(OC)c2)s/c1=C(/C#N)c1nc2ccccc2n1C | -5% | -8% | 22µM* | 0 | 14
CC(C)(C)OC(=O)NCCCC[C@H](NC(=O)c1nc[nH]c1C(=O)N[C@@H](CCCCNC(=O)OC(C)(C)C)C(=O)OC(C)(C)C)C(=O)OC(C)(C)C | 22µM* | -3% | 1% | -17 | 0
COCCCNC(=O)CN1C(=O)/C(=C/c2ccccc2)Sc2ccccc21 | 40µM* | 2% | -9% | -1 | -1
CN(Cc1ccccc1)C(=O)c1cccc(N2C(=O)C3CC=CCC3C2=O)c1 (configuration not stated) | 3.2µM* | 5% | 0% | -10 | -1
O=C(Cn1c(=O)nc(-c2ccccc2)c2ccccc21)NCCc1ccc(Cl)cc1 | x | 5% | 1% | -2 | 2
COc1ccc(OC)c(-c2oc3ccccc3c(=O)c2O)c1 | -1% | -5% | -7% | -15 | 0
O=S(=O)(Nc1nc2ccccc2nc1N1CCN(c2ccccn2)CC1)c1ccc(Cl)cc1 | -9% | u | 7.9µM* | 7 | 1
Oc1nc(Nc2cccc(Cl)c2)sc1/C=C1\C=Nc2ccccc21 | -5% | -15% | -9% | -17 | 1
c1ccc2c(c1)Cc1cc3ccccc3nc1-2 | 0% | u | 10µM* | 8 | 2
CCN1C(=O)/C(=C/c2ccc(N3CCCC3)cc2)NC1=S | -13% | 8.9µM* | 25µM* | -16 | 64*
O=C1C(Cl)=C(Nc2ccccc2O)C(=O)N1c1ccccc1 | 1% | -10% | 1% | -6 | -1
CC(C)CCNC(=O)C1CC2Cn3c(nc4cc(Cl)c(Cl)cc43)C2N1C (configuration not stated) | x | 4% | 0% | 6 | 1
N#C/C(=C\C=C\c1ccccc1[N+](=O)[O-])C(=O)NCc1ccccc1 | 11% | -23% | 4% | -4 | 0
O=C(C[N+]12CN3CN(CN(C3)C1)C2)c1ccc(O)c(O)c1 | x | 3% | x | x | 0
COC(=O)/C=C/c1ccc2c(c1)S(=O)(=O)N(C1CCCC1)[C@H]2CC(=O)OC | x | 5% | x | x | 1
COc1ccc2c(c1)CC(C(=O)NCCc1ccc(S(N)(=O)=O)cc1)CO2 (configuration not stated) | x | -3% | 0% | -4 | -1
CC1=C(C(=O)Nc2ccc(C)cc2Cl)C2(CCCCC2)OC1=O | x | x | x | -3 | 4
CC(=O)Nc1sc(/C(C#N)=C\c2cccc(Cl)c2)nc1-c1ccc(C)cc1 | 35% | 4µM* | 10µM* | -23 | 77*
CN(C)c1ccc(/C=C/c2ncnc3ccccc23)cc1 | x | 9% | x | x | 82*
SMILES | AT treatment | Vif-A3G inh | Vif-A3F inh | TRPML1 blocker | TRPML1 agonist
CC(=O)c1ccc(NC(=S)NC(=O)/C=C/c2ccc(F)cc2)cc1 | 3.2µM* | -4% | 0% | 6 | 0
COC1=C(OC)C(=O)C(Sc2ccc3ccccc3c2)=CC1=O | x | u | 25µM* | 11 | 0
c1ccc(N2N=C(c3cccs3)CC2c2ccco2)cc1 (configuration not stated) | 28µM* | -13% | -11% | 20 | 4
COc1ccccc1S(=O)(=O)Nc1ccc(-c2nnc3n2CCCCC3)cc1 | 3.5µM* | 0% | -19% | 9 | -1
CC(NC(=O)/C(C#N)=C/c1ccco1)c1ccccc1 (configuration not stated) | 13% | 0% | -6% | 4 | 0
C=CCN1C(=O)/C(=C/C(=O)OC)S/C1=N\NC(=O)c1ccccc1 | 10µM* | -11% | 1% | -13 | 0
Cn1c(=O)c(NCCc2ccccc2)c2c3c(cccc31)C(=O)c1ccccc1-2 | u | 8% | u | -11 | 104*
Cn1nnnc1SCc1nc2scc(-c3ccc(Cl)cc3)c2c(=O)[nH]1 | 3% | -21% | 22µM* | x | x
CCCOc1ccc(/C=C2\SC(=S)N(CC3CCCO3)C2=O)cc1 (configuration not stated) | -10% | 2% | -10% | 22 | 0
C#CCOc1c(Cl)cc(/C=N/NC(N)=S)cc1OCC | 10% | -12% | u | 2 | 0
O=C(N/N=C/C=C/c1ccco1)c1ccncc1 | -1% | 3% | 11µM* | 2 | 0
COc1ccccc1N1C(=O)C(Cl)=C(Nc2ccccc2O)C1=O | -2% | u | 22µM* | 26 | 0
COCCNC(=O)C1(C)Cc2c(-c3ccc(N(C)C)cc3)ccnc2O1 (configuration not stated) | x | -8% | x | x | -1
COc1cc(/C=C(\C#N)c2nc3ccccc3n2C)cc(OC)c1O | -5% | 13% | u | -22 | 59*
Cc1c(-n2cc(C(=O)c3cc(F)ccc3O)cc(C#N)c2=O)c(=O)n(-c2ccccc2)n1C | -1% | -6% | 3% | 7 | 8
Fc1ccc2[nH]c(-c3cccs3)cc2c1 | x | -6% | -10% | 2 | 1
CC1(C(=O)NS(=O)(=O)c2ccc(C#N)cc2)CCN1C(=O)Cc1ccc(-c2ccccc2)cc1 (configuration not stated) | x | -4% | x | x | -1
C/C(=N/Nc1ccc([N+](=O)[O-])cc1)c1c[nH]c2ccccc12 | -4% | u | 6.3µM* | -3 | u
CCNc1ccc(Br)cc(C(=O)/C=C/c2ccc3c(c2)OCO3)c1=O | -2% | -29% | 13µM* | -10 | 1
Cc1ccc(N(C)S(=O)(=O)c2nnc(NC(=O)C3CCCCC3)s2)cc1 | x | -2% | 1% | -9 | 1
O=C(CCCCn1c(=O)c2ccccc2n(Cc2ccccc2Cl)c1=O)NCCc1ccccc1 | x | 3% | -6% | -17 | -1
CC(=O)c1cc(NC(=O)c2ccc(C)cc2)c(=O)oc1/C=C/N(C)C | -12% | 13µM* | 13µM* | -6 | 14
CN(C)c1ccc(/C=C/N2C=CCc3c2ccc2ccccc32)cc1 | x | 9% | x | x | 1

High-throughput results deposited in PubChem by National Center for Advancing Translational Sciences (NCATS).
